Data published in PubChem BioAssay (Tox21).
Results filed as inconclusive are left out. Activity calls are given as the source filed them. Unless noted, calls come from the whole dose curve; as a rule, active = well fitted curve in the direction sought with a large enough effect in the repeat runs; inconclusive = weak or mixed curves; inactive = no such curve, though single readings can be large; an effect the other way counts as inactive or inconclusive.

Assays:
[1] = qHTS assay to test for compound auto fluorescence at 535 nm (green) in HEK293 cells (AID 720680)
[2] = qHTS assay to test for compound auto fluorescence at 460 nm (blue) in HEK293 cell free culture (AID 720681)
Outline: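 Compounds were added to cell-free DMEM with 10% FBS and fluorescence read directly. The blue channel used 405 nm excitation and 460 nm emission, with triamterene as the reference fluorophore.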

[3] = qHTS assay to test for compound auto fluorescence at 590 nm (red) in HEK293 cell free culture (AID 720683)
Outline: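 Cell-free wells of DMEM with 10% FBS received compound, and intrinsic fluorescence was read at excitation/emission 540/590 nm. Values expressed as equivalence to Rose Bengal sodium.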

[4] = qHTS assay to test for compound auto fluorescence at 590 nm (red) in HepG2 cell free culture (AID 720684)
Outline: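 Compounds are added to culture medium (MEM, 10% FBS) lacking cells, then fluorescence is read at excitation 540 nm, emission 590 nm, with Rose Bengal sodium as the equivalency standard.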

[5] = qHTS assay to test for compound auto fluorescence at 460 nm (blue) in HepG2 cell free culture (AID 720685)
Outline: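 Compound (23 nL) or DMSO pinned into cell-free MEM with 10% FBS; blue fluorescence read at 405/460 nm excitation/emission, expressed as auto-fluorescence equivalency to triamterene.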

[6] = qHTS assay to test for compound auto fluorescence at 460 nm (blue) in HepG2 cells (AID 720687)
Outline: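 HepG2 cells in MEM with 10% FBS, attached overnight at 37 C, were exposed to compound or DMSO for 1 hr at 37 C, 5% CO2. Blue fluorescence was read at 405/460 nm, with triamterene as reference fluorophore.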

[7] = target: Glucocorticoid receptor (Homo sapiens) (UniProt P04150); experiment: qHTS assay to identify small molecule agonists of the glucocorticoid receptor (GR) signaling pathway (AID 720691; active = well fitted activation curve with a large enough effect in the signal ratio in the repeat runs, not every such curve was filed as active; the % refers to the signal ratio)
Glucocorticoid receptor (Homo sapiens), sequence (P04150 whole entry, looked up): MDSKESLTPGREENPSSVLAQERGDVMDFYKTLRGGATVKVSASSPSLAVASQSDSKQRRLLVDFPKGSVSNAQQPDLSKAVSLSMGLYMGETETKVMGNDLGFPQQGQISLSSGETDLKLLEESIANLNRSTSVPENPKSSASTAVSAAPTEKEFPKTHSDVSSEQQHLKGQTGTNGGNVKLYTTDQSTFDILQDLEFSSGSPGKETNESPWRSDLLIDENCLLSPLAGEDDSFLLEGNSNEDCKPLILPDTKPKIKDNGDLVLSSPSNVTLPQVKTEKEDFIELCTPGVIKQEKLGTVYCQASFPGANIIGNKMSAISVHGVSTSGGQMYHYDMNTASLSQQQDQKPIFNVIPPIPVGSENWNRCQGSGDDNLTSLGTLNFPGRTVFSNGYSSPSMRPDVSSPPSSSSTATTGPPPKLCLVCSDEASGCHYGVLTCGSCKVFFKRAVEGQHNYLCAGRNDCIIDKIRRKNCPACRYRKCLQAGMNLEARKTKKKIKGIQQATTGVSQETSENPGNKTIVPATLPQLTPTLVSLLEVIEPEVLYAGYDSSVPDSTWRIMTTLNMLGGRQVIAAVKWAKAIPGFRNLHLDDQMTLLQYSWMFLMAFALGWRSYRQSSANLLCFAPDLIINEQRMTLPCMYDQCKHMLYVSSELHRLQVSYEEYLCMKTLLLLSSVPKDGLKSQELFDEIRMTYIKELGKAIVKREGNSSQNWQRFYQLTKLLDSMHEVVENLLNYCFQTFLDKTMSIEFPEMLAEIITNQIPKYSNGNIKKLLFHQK
Outline: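 qHTS in GR-bla HeLa cells: 4 h settling at 37 C/5% CO2, 18 h compound incubation at 37 C, 2 h LiveBLAzer B/G FRET substrate at room temperature, fluorescence intensity measured.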

[8] = target: Glucocorticoid receptor (Homo sapiens) (UniProt P04150); experiment: qHTS assay to identify small molecule antagonists of the glucocorticoid receptor (GR) signaling pathway (AID 720692; active = well fitted inhibition curve with a large enough effect in the signal ratio in the repeat runs, not every such curve was filed as active; the % refers to the signal ratio)
Outline: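 Inhibition of glucocorticoid signalling is measured in HeLa cells with a GRE-controlled beta-lactamase reporter; cells are co-treated with compound and 5 nM dexamethasone (final) for 18 h before FRET substrate readout.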

[9] = qHTS assay to identify small molecule antagonists of the glucocorticoid receptor (GR) signaling pathway - cell viability counter screen (AID 720693); note: nearly all actives have a fitted effect of over 55% in size
[10] = qHTS assay for identifying genotoxic compounds that show differential cytotoxicity against isogenic chicken DT40 cell lines with known DNA damage response pathways - wild type cell line (AID 743012); note: nearly all actives have a fitted effect of over 60% in size
Outline: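 First, wild type DT40 cells were plated at 300 per well and equilibrated about 0.5 h at 37 C/5% CO2. Next, compounds in DMSO were added and exposure lasted 40 h. Finally, CellTiter-Glo was added for 30 min at room temperature and luminescence recorded.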

[11] = qHTS assay for identifying genotoxic compounds that show differential cytotoxicity against isogenic chicken DT40 cell lines with known DNA damage response pathways - Rev3 mutant cell line (AID 743014); note: nearly all actives have a fitted effect of over 55% in size
[12] = qHTS assay for identifying genotoxic compounds that show differential cytotoxicity against isogenic chicken DT40 cell lines with known DNA damage response pathways - Rad54/Ku70 mutant cell line (AID 743015); note: nearly all actives have a fitted effect of over 60% in size
[13] = qHTS assay to identify small molecule antagonists of the androgen receptor (AR) signaling pathway - cell viability counter screen (AID 743033; note: nearly all actives have a fitted effect of over 45% in size)
[14] = target: Androgen receptor (Homo sapiens) (UniProt P10275); experiment: qHTS assay to identify small molecule antagonists of the androgen receptor (AR) signaling pathway (AID 743035; active = well fitted inhibition curve with a large enough effect in the signal ratio in the repeat runs, not every such curve was filed as active; the % refers to the signal ratio)
Androgen receptor (Homo sapiens), sequence (P10275 whole entry, looked up): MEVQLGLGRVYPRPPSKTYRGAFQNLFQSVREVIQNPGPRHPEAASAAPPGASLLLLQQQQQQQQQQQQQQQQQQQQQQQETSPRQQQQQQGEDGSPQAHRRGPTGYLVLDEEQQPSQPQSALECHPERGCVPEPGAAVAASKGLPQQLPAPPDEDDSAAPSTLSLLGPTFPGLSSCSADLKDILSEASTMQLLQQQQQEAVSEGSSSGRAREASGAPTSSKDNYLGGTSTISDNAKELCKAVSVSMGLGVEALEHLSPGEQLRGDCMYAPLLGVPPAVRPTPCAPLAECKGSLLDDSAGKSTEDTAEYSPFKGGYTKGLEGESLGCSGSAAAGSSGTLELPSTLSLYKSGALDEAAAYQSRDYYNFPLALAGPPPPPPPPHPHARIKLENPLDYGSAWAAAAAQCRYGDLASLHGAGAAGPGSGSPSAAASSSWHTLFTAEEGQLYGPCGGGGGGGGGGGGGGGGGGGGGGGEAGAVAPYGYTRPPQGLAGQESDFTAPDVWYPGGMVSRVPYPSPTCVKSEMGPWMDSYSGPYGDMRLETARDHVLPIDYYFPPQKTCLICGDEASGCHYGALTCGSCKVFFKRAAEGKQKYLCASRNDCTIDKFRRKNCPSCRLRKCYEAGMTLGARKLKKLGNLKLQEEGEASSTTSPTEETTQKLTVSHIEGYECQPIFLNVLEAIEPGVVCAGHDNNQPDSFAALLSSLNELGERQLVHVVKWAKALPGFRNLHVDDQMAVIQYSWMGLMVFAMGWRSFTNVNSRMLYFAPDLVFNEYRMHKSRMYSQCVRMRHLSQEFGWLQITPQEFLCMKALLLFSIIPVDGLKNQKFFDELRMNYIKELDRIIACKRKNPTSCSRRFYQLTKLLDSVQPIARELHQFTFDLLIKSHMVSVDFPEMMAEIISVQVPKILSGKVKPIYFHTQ
Outline: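 Beta-lactamase FRET read (2 h RT incubation with LiveBLAzer B/G) following 16 h of compound plus R1881 treatment of AR-UAS-bla HEK293 cells, which had been pre-incubated 4 h at 37C.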

[15] = target: Androgen receptor (Homo sapiens) (UniProt P10275); experiment: qHTS assay to identify small molecule agonists of the androgen receptor (AR) signaling pathway (AID 743036; active = well fitted activation curve with a large enough effect in the signal ratio in the repeat runs, with a control signal flat, not every such curve was filed as active; the % refers to the signal ratio)
Outline: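 Agonist activity was scored by beta-lactamase reporter fluorescence in stably transfected HEK293 cells exposed to compounds for 16 h at 37C and 5% CO2. Substrate loading took 2 h at room temperature.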

[16] = target: Androgen receptor (Homo sapiens) (UniProt P10275); experiment: qHTS assay to identify small molecule agonists of the androgen receptor (AR) signaling pathway using the MDA cell line (AID 743040; note: nearly all actives have a fitted effect of over 20% in size)
Outline: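 Human breast carcinoma MDA-kb2 reporter cells (MMTV-luc, AR/GR elements) were treated for 16 h at 37C in 0% CO2 following a 5 h settling period. Signal was quantified by ONE-Glo luminescence.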

[17] = qHTS assay to identify small molecule antagonists of the androgen receptor (AR) signaling pathway using the MDA cell line - cell viability counter screen (AID 743041; note: nearly all actives have a fitted effect of over 45% in size)
Outline: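 Same-well cytotoxicity was assessed by CellTiter-Fluor in MDA-kb2 AR-luc cells after 16 h of compound treatment under R1881 agonism.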

[18] = target: Androgen receptor (Homo sapiens) (UniProt P10275); experiment: qHTS assay to identify small molecule antagonists of the androgen receptor (AR) signaling pathway using the MDA cell line (AID 743042; note: nearly all actives have a fitted effect of over 55% in size)
Outline: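 MDA-kb2 breast carcinoma cells carrying MMTV-luciferase (AR/GR responsive) were co-treated with compounds and the agonist R1881 for 16 h at 37C. Inhibition read as ONE-Glo luminescence; CellTiter-Fluor fluorescence measured in parallel for cytotoxicity.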

[19] = qHTS assay to test for compound auto fluorescence at 535 nm (green) in HepG2 cell free culture (AID 720686)
[20] = qHTS assay to test for compound auto fluorescence at 535 nm (green) in HEK293 cell free culture (AID 720682)
Outline: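 Intrinsic compound fluorescence is measured in culture medium containing 10% FBS, with excitation at 485 nm and detection at 535 nm, referenced to fluorescein.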

Measured: Potency

CC(=O)CC(=O)Nc1ccc(C)cc1C
not listed: [19] | [20]
inactive: all other assays above

CC(=O)OC(C)=O
not listed: [8] | [11] | [14] | [15] | [16] | [18] | [20]
inactive: all other assays above

CCOc1cccc(N)c1
not listed: [7] | [8] | [11] | [14] | [15] | [16] | [18] | [20]
inactive: all other assays above

Cc1ccccc1C(N)=O
not listed: [11] | [14] | [15] | [16] | [18] | [20]
inactive: all other assays above

CC(CO)(CO)CO
not listed: [14] | [15] | [16] | [18] | [19] | [20]
inactive: all other assays above

NCC1(Cc2noc(=O)[nH]2)CCCCC1
not listed: [7] | [8] | [10] | [14] | [15] | [16] | [18] | [20]
inactive: all other assays above

Nc1nnnn1-c1ccccc1
not listed: [14] | [15] | [16] | [18] | [19] | [20]
inactive: all other assays above

CC(O)CC(C)O (centres undefined)
not listed: [14] | [15] | [16] | [18] | [20]
inactive: all other assays above

CCC[C@@H]1C[C@@H](C(=O)N[C@@H]([C@H]2O[C@H](SC)[C@H](O)[C@@H](O)[C@H]2O)[C@@H](C)O)N(C)C1
not listed: [2] | [14] | [15] | [16] | [18]
inactive: all other assays above

CCOC(=O)CC1(C)OCC(C)O1 (centres undefined)
not listed: [7] | [8] | [14] | [15] | [16] | [18] | [20]
inactive: all other assays above

CCCCCCCCCCOC(C)=O
not listed: [6] | [14] | [15] | [16] | [18] | [20]
inactive: all other assays above

C/C(CC(C)C)=N\O
not listed: [14] | [15] | [16] | [18] | [20]
inactive: all other assays above
